Rows were chosen to be rich in hits. Some 21% of all compounds tested hit in one or more screens of this group.
NS1 inh – blocks influenza NS1 protein function | Potency, µM (doses to about 46.1 µM) | actives 0.4% (n = 270,000); calls by dose curve; note: actives are rising curves; nearly all actives have a fitted effect of over 50% in size
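S. cerevisiae expressing influenza A NS1, grown in glucose, washed, then diluted 1:100 into pH 6.0 -URA galactose medium with 23 nl compound. Growth recovery read as OD600; NS1-free strain serves as control.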
Cycloheximide cs – counter-screen hit for Shiga toxin inhibitors, cycloheximide; actives 12% (n = 300,000); AID 2314; max response, %; cell reporter, cycloheximide protein synthesis inhibition counterscreen; in the data active = max response mostly above about 13%, no sharp cut-off; inactive = mostly below about 14%; note: read at 38.3 µM for the half of the compounds with a filed dose
Shiga inhibitor – inhibitors of Shiga toxin in Vero cells | inhibition, % at 38.7 µM | Vero cells, Shiga toxin protein synthesis inhibition reporter | actives 9.2% (n = 290,000); in the data active = inhibition mostly above about 28%, no sharp cut-off; inactive = mostly below about 43%
Sm TGR block – S. mansoni TGR enzyme inhibition; actives 3% (n = 360,000); Q962Y6; purified TGR, DTNB reduction, TNB absorbance 405 nm; Potency, µM (titrated, usually from 114 µM), hits mostly inhibitors; AID 485364; note: nearly all actives have a fitted effect of over 60% in size
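Kinetic colorimetric format: TGR-catalysed, NADPH-driven DTNB reduction monitored via TNB absorbance. Enzyme dispensed at 20 nM; compound exposure 15 min at room temperature before reaction start.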
Pf growth 96h – P. falciparum growth inhibition at 96 hours; P. falciparum luciferase reporter growth, 96 h; Potency, µM (titrated, usually from 28.7 µM), most hits filed as inhibitors; AID 504834; actives 6.9% (n = 320,000)
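Cell-based qHTS: luciferase-tagged P. falciparum in erythrocytes (2% hematocrit, 0.05% parasitemia final) incubated with compounds for 96 hours, 37 C, 5% CO2; luciferase detection reagent then added and luminescence measured.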
Pf growth 48h – P. falciparum growth inhibition at 48 hours (one generation); P. falciparum luciferase growth in erythrocytes, 48 h; Potency, µM (top dose mostly 28.7 µM), usual class: inhibitors; actives 5.9% (n = 310,000)
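Erythrocytes infected with P. falciparum carrying an integrated firefly luciferase reporter (2% hematocrit, 0.1% parasitemia final) were exposed to compounds in RPMI 1640 with 0.5% Albumax at 37 C, 5% CO2. Growth inhibition was scored as reduced luminescence.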
A number is an active result; 0 = inactive; ? = inconclusive; - = no result shown. Unless noted, calls come from the whole dose curve; as a rule, active = well fitted curve in the direction sought with a large enough effect; inconclusive = small, poorly fitted or top-dose-only effect, or another doubt; inactive = no such curve, though single readings can be large; an effect the other way counts as inactive or inconclusive.

SMILES	NS1 inh	Cycloheximide cs	Shiga inhibitor	Sm TGR block	Pf growth 96h	Pf growth 48h
COc1ccc(-c2nnc(SCC(=O)Nc3ccccc3OC)o2)cc1	0	24.8	57.6	0	?	0
COc1ccc(NC(=O)c2ccco2)cc1NC(=O)c1cc(Cl)ccc1OC	-	-	-	0	-	-
Cc1ccc(CNC(=O)c2cc(Sc3ccc(F)cc3F)nc3ccccc23)cc1	-	-	-	0	-	-
CCn1c(-c2ccccc2)ccc(C#N)c1=O	0	0	0	0	0	0
COc1cc(/C=C/C(=O)Nc2ccc(N3CCCCC3)c(S(=O)(=O)Nc3ccccc3Cl)c2)cc(OC)c1OC	0	0	0	0	4.15µM	13.1µM
Cc1ccc(OCCn2c(CCNC(=O)C3CCCCC3)nc3ccccc32)cc1	-	0	0	0	-	-
COc1ccc(NCc2ccsc2)cc1	0	40.6	43.9	0	0	?
Cc1ccccc1CS(=O)(=O)c1snnc1C	0	0	0	0	0	0
Cc1ccc(S(=O)(=O)N2CCCN(C)c3nc4ccccc4nc32)cc1	-	-	-	0	0	?
CCCCOc1nc2ccccc2nc1C(C#N)C(=O)NC1CCCCC1 (centres undefined)	0	0	0	0	1.5µM	0
NS(=O)(=O)c1ccc(NC(=O)Nc2cccc(Cl)c2)cc1	0	19.3	0	0	0	0
CCc1ccc(CN(C)C(=O)c2cccc(S(=O)(=O)Nc3ccccc3OC)c2)cc1	-	-	-	0	?	10µM
COc1ccc(-n2c(/C=C(\C)O)nc(=O)c3c(C)cc(C)nc32)cc1	0	0	0	0	-	0.83µM
CC1C/C(=N/N=C2/NC(=O)CS2)CC(C)(C)C1 (centres undefined)	0	0	0	0	10µM	0
CC1=CC(C)C2(CO)COC(c3ccc(O)cc3)C1C2C (centres undefined)	0	0	0	0	?	0
CCOC(=O)N1CCN(S(=O)(=O)c2ccc(F)c(C(=O)Nc3cc(C)cc(C)c3)c2)CC1	0	0	0	0	?	8.3µM
O=C1C=C(c2cccc(CO)c2)C[C@@H](c2ccc(F)cc2)C1	-	-	-	0	2.1µM	2.3µM
Cc1nn(Cc2ccc(Cl)c(Cl)c2)c(C)c1NC(=O)c1cc(CC(C)C)on1	0	0	0	0	0.33µM	?
c1nc(NC2CCCCC2)c2[nH]cnc2n1	0	0	0	0	0	0
O=C(C1CCCN(c2ncnc3c2nc2n3CCCCC2)C1)N1CCCCC1 (centres undefined)	0	0	0	0	0	?
COc1ccc2c(=O)c3c(=O)n(-c4ccc(C)cc4)c(-c4ccccc4)nc3oc2c1	0	0	0	0	?	?
Cc1cc(C(=O)CSc2ccc(F)cc2)cc(C)c1OC(=S)N(C)C	0	58	146	0	0	-
CCOc1ccc2ccccc2c1/C=N\NC(=O)OC	0	0	0	0	0	0
O=C1NC(=O)C(=Cc2ccccc2OCCOc2ccc([N+](=O)[O-])cc2)C(=O)N1	-	0	0	?	0	0
CC1Cc2cccc3c(O)c(C(=O)c4nn[nH]n4)c(=O)n1c23 (centres undefined)	0	0	0	0	0	0
SMILES	NS1 inh	Cycloheximide cs	Shiga inhibitor	Sm TGR block	Pf growth 96h	Pf growth 48h
COc1c(Cl)cc(Cl)cc1/C=C(\C#N)c1nc2ccccc2[nH]1	-	-	-	0	-	-
COc1cc(/C=C(\C#N)c2nc3ccccc3[nH]2)ccc1OCc1ccccc1F	-	-	-	0	-	-
CNC(=O)CSc1nnc(-c2ccc(S(=O)(=O)N3CCCC3)cc2)n1-c1cccc(C)c1C	0	0	0	0	0	?
CC(Oc1ccc(Cl)cc1Cl)C(=O)OCn1nnc2ccccc2c1=O (centres undefined)	0	0	0	0	0	-
CCOc1ccc(NC(=O)COc2nsnc2N2CCCCC2)cc1	0	0	0	0	12µM	0
CNc1ccc(C(=O)Oc2cc(O/N=[N+](\[O-])N(C)C)c([N+](=O)[O-])cc2[N+](=O)[O-])cc1	-	40	73	-	-	-
O=C(COC(=O)c1c[nH]c(=O)[nH]c1=O)Nc1ccccc1	0	0	0	-	0	0

Screening results (PubChem)
